# Assay outcomes deposited in PubChem by National Center for Advancing Translational Sciences (NCATS).
# GLS inhibitor: glutaminase GLS (human) inhibition; O94925; GLS enzymatic activity, qHTS titration; Potency, µM (titrated, usually from 45.5 µM), inactives show at the top dose activity change, negative = inhibition, hits mostly inhibitors; 410,000 compounds, 0.21% hits
#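 hKGA in 45 mM KH2PO4 pH 8.2, 0.02% Tween-20 with pin-transferred compounds; 1 mM L-glutamine (stock) plus glutamate oxidase/HRP/Amplex Red coupling added. Fluorescence read initially and after 30 min at RT.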
# APE1 inh: blocks human APE1 abasic DNA cleavage; Potency, µM (highest dose often 65.8 µM), without a hit: top-dose activity change, negative = inhibition, most hits filed as inhibitors; recombinant APE1, TAMRA/BHQ-2 abasic DNA cleavage fluorescence; AID 2517; 350,000 compounds, 0.35% hits; P27695;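 further: plate controls were vehicle for no effect and reference inhibitor for full effect; nearly all actives have a fitted effect of over 55% in size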
#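 APE1 at 0.75 nM final was preincubated with compound 15 min at room temperature, then 50 nM double-stranded THF abasic-site substrate (5'-TAMRA/3'-BHQ-2) was added. Fluorescence (ex 525/em 598 nm) was read kinetically; third-minus-first read gave activity.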
# RECQ1 inh-1: RECQ1 (human) helicase inhibition | 240,000 compounds, 0.54% hits | Potency, µM (top dose mostly 57.3 µM), inactives show at the top dose activity, negative = inhibition, actives largely listed as inhibitors | AID 2549 | P46063 | RECQ1 DNA unwinding, red fluorescence kinetic read;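 further: plate controls were vehicle for no effect and no enzyme for full effect; nearly all actives have a fitted effect of over 30% in size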
# Target sequence (P46063 whole entry, looked up): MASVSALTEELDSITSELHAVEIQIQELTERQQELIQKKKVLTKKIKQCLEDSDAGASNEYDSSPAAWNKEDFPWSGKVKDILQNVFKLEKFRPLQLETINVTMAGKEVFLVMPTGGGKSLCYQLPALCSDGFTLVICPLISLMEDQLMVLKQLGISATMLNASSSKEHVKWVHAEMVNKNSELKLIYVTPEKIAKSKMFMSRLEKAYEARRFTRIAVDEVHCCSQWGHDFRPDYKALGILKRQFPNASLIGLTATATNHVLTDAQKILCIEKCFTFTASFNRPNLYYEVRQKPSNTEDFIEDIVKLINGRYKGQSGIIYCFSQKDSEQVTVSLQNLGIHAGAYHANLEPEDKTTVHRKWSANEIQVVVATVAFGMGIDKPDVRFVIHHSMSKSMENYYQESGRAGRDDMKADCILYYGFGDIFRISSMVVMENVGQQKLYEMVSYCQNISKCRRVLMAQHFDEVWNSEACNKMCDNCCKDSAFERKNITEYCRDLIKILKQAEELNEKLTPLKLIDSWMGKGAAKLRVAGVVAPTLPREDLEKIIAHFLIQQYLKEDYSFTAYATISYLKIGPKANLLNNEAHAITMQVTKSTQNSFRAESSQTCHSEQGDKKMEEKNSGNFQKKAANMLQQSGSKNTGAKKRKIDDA
#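 RECQ1T1 50 nM; forked duplex (20 bp + 30-nt ss tails) 200 nM, ATP 2 mM final; pH 8.0, 2 mM MgCl2, 2.5 ug/ml poly(dI-dC); 15 min compound preincubation; discontinuous kinetic read over 2 h at RT.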
# TDP1 block: TDP1 (human) enzyme inhibition | 350,000 compounds, 0.28% hits | Q9NUW8 | recombinant TDP1, AlphaScreen DNA substrate cleavage | AID 485290 | Potency, µM (doses to about 130 µM), without a hit: top-dose activity change, negative = inhibition, hits mostly inhibitors; further: nearly all actives have a fitted effect of over 40% in size
#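 AlphaScreen read-out: signal falls as enzyme removes the 3' tyrosine-FITC from a 5'-biotinylated DNA oligo (15 nM, 5 min, RT). Enzyme was E. coli-made recombinant Tdp1 at 1 nM, exposed to compound for 15 min beforehand; beads 10 ug/ml, 10 min.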
# Tb PGK inh: blocks T. brucei phosphoglycerate kinase. AID 602233. 380,000 compounds, 0.043% hits. PGK/GAPDH coupled, Kinase-Glo luminescence, 60 min. P07378. Potency, µM (top dose mostly 57.5 µM), without a hit: top-dose activity change, negative = inhibition, hits mostly inhibitors; further: nearly all actives have a fitted effect of over 60% in size
#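 Recombinant glycosomal PGK reaction used 1,3-bisphosphoglycerate generated in-well by GAPDH (100nM final) in 100mM TEA pH 7.6, 5mM MgCl2, 0.01% Tween-20. After 60 minutes at room temperature, ATP was read by Kinase-Glo Plus luminescence end-point.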
# BLM inh: inhibitors of human Bloom syndrome helicase BLM | recombinant BLM DNA unwinding, fluorescence dequenching | Potency, µM (series often up to 56.1 µM), for the others: at the top dose activity change, negative = inhibition, most hits filed as inhibitors | 350,000 compounds, 0.2% hits | AID 2528;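 further: plate controls were vehicle for no effect and no enzyme for full effect; nearly all actives have a fitted effect of over 35% in size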
# RECQ1 conf: confirmation of human RECQ1 helicase inhibitors. 610 compounds, 28% hits. shares compounds with RECQ1 inh-1. Potency, µM (titrated, usually from 229 µM), for inactives: at the top dose activity change, negative = inhibition, hits mostly inhibitors. RECQ1 helicase DNA unwinding, fluorescence; further: nearly all actives have a fitted effect of over 45% in size
# RECQ1 ADP FP: displaces ADP in a fluorescence polarization counter-screen for RECQ1 hits; shares compounds with RECQ1 inh-1; ADP fluorescence polarization displacement counterscreen; Potency, µM (top dose mostly 228 µM), for inactives: at the highest dose activity change, negative = inhibition, usual class: inhibitors; 530 compounds, 27% hits; AID 2711; further: nearly all actives have a fitted effect of over 45% in size
# RECQ1 inh-2: blocks human RECQ1 DNA unwinding. shares compounds with RECQ1 inh-1. recombinant RECQ1 DNA unwinding, red fluorescence. Potency, µM (highest dose often 119 µM), for inactives: at the highest dose activity, negative = inhibition, hits mostly inhibitors. 1,100 compounds, 15% hits; further: nearly all actives have a fitted effect of over 50% in size
# * hit, by the source's call; i = inactive; ? = inconclusive; . = not tested or not shown; [ ] = remark or other dose. Most compounds without a hit are left out; they make up all but 0.85% or so of the library. The call rests on the fitted dose curve; in most records, active means well fitted curve in the direction sought with a large enough effect; inconclusive means small, poorly fitted or top-dose-only effect, or another doubt; inactive means no such curve, though single readings can be large; an effect the other way counts as inactive or inconclusive. Unless noted, on the % scale 0 is the no-effect control and ±100 the full control effect; potency means the concentration at half of the fitted maximal effect.
SMILES,GLS inhibitor,APE1 inh,RECQ1 inh-1,TDP1 block,Tb PGK inh,BLM inh,RECQ1 inh-2,others
CCOC(=O)C(CS)NCCN[C@@H](CS)C(=O)OCC (some centres not stated),4%,.,.,.,.,4%,.,
CC(C)C(=O)Nc1ccc(-c2ccc3nncn3n2)cc1,0%,-1%,i,0%,-6%,-1%,.,
O=C(Nc1nc2ccc(SC(F)F)cc2s1)c1ccc(NS(=O)(=O)c2ccc(F)c(F)c2)cc1,3%,-9%,?,2%,-6%,-19%,?,
COc1ccc(CCN2CC(C(=O)NC3CCCCC3)CC2=O)cc1OC (configuration not stated),-2%,?,40µM*,.,-3%,-20%,?,
C=C1C=C(C(F)F)n2ncc(C(=O)NCCc3ccccc3Cl)c2N1,.,23%,.,.,.,.,.,
CCCCCc1c2c(cc(O)c1C(=O)O)OC(=O)c1cc(C(=O)CCCC)c(OC)cc1O2,32%,?,13µM*,-5%,-22%,-3%,?,
CC1(C)c2ccccc2N2CCC(=O)NC21/C=C/c1ccco1 (configuration not stated),-5%,-3%,?,0%,-6%,-7%,-4%,
O=C(O)c1cccc(-c2ccc3c(c2)OCO3)c1,-2%,11%,.,5%,1%,-4%,.,
COC(=O)c1cccc(C(=O)Oc2cccc(Br)c2)n1,33%,-1%,14µM*,-1%,i,0%,-5%,RECQ1 conf=11%[114 µM];RECQ1 ADP FP=28%[91.9 µM]
c1coc(-c2nnc3sc(Cc4cccs4)nn23)c1,9%,25µM*,?,.,?,-27%,?,
COc1cc(Br)c(C[N+]2(CCOCCC3CCC4CC3C4(C)C)CCOCC2)cc1OC (configuration not stated),-13%,.,.,.,.,.,.,
CCC(=S)/C=C1\Sc2ccc3ccccc3c2N1CCCS(=O)(=O)O,.,9%,-10%,.,.,1%,.,
O=C(O)CN1C(=O)/C(=C\c2ccc(OC(=O)c3ccco3)cc2)SC1=S,2%,6%[12.4 µM],.,-14%,i,1%,.,
CCOc1ccc2cc(C#N)c(SCC(=O)OCc3ccccc3)nc2c1,.,.,.,0%,.,.,.,
CC(C)(C)n1ncc2c(=O)n(Cc3ccccc3Cl)cnc21,.,1%,.,.,.,.,.,
Nc1c(S(=O)(=O)O)cc(Nc2cccc3ccccc23)c2c1C(=O)c1ccccc1C2=O,.,?,22µM*,27%,.,?,?,
Nc1nc(Nc2ccccc2)nc(NCc2ccco2)c1[N+](=O)[O-],-10%,0%,?,11%,5%,?,79µM*,
COCCNC(=O)c1onc(CSc2cc(C)cc(C)c2)c1C(=O)O,8%,1%,i,4%,9%,-3%,.,RECQ1 conf=0%;RECQ1 ADP FP=1%
COc1ccc(-c2c(-c3ccc(OCC(=O)NN)cc3O)n[nH]c2C)cc1OC,37%,0%,.,.,-1%,-2%,.,
Cc1nc(C)c(C(=O)Nc2ncc([N+](=O)[O-])s2)o1,-5%,?,?,?,-28%,-19%,?,
O=C(CN1CCN(Cc2ccccc2)CC1)N/N=C\C=C/c1ccco1,9%,21%,-5%,?,-9%,-3%,.,
COCCn1c(C)cc(C(=O)COC(=O)c2ccc(NC(=O)CC#N)cc2)c1C,4%,8%,32µM*,0%,-10%,-16%,-11%,
COc1ccccc1-c1cncnc1N(C)Cc1ccco1,.,11%,-5%,.,.,3%,.,
CC1=CN2C(=N)/C(=C/c3ccc([N+](=O)[O-])o3)C(=O)N=C2S1,-7%,?,28µM*,3%,-17%,-18%,?,
COc1ccc(OC)c(C2=Nn3c(nnc3-c3cccc(OC)c3OC)SC2)c1,.,-7%,12%,10%,.,2%,.,
O=C(O)c1ccc(NC(CSCc2ccc(F)cc2)C(=O)O)c([N+](=O)[O-])c1 (configuration not stated),28%,-2%,7%,7%,-9%[11.5 µM],1%,.,RECQ1 conf=23%;RECQ1 ADP FP=-6%
CCOc1ccc(C(=O)Nc2cc(-c3nc4ccccc4[nH]3)ccc2Cl)cc1[N+](=O)[O-],1%,?,?,.,-3%,?,56µM*,
O=C(CN1CCN(c2ccc(O)cc2)CC1)NC(=O)NCc1ccco1,-22%,?,22µM*,-5%,i,-6%,-18%,
COc1ccc(C=O)cc1COc1ccc(NC(C)=O)cc1,.,.,.,-2%,.,.,.,
